Among all 290,000 compounds or so, about 890 (0.31%) were called active. No stated cut-off is given here; in the data, active means inhibition mostly above about 52% (no sharp cut-off); inactive means mostly below about 76%. The full list was thinned out, with actives kept by preference.
Experiment: inhibitors of HIV fusion peptide binding, primary screen, biochemical, uHTS, fluorescence dequenching (AID 1986)
Settings: cell-free peptide binding, 30 min, stronger effect = higher value
[1] = measured here: repeat confirmation average inhibition, at 18.6 µM

Row | Compound | inhibition (at 20 µM) | inhibition [1]
1 | CCCC(=O)NC(Nc1ccc(S(=O)(=O)Nc2cc(C)on2)cc1)(C(=O)OCC)C(F)(F)F (stereo unspecified) | -1.8% (inactive) | –
2 | Oc1cccc2ccc(/C=C/c3ccccc3Br)nc12 | 0.6% (inactive) | –
3 | Oc1c(Br)cc(Br)cc1/C=N/n1c(-c2ccccc2)n[nH]c1=S | 20.3% (inactive) | –
4 | Cc1ccc(S(=O)(=O)/N=C2/NC(=O)/C(=C\c3cc(Br)cc(Br)c3O)S2)cc1 | 94.7% (active) | 132%
5 | O=C(/C=C/c1ccco1)c1ccc(NC(=O)C23CC4CC(CC(C4)C2)C3)cc1 | 50.7% (active) | –
6 | COC(=O)Cn1c(=NC(=O)c2ccc(S(=O)(=O)N3CCc4ccccc4C3)cc2)sc2cc(OC)ccc21 | -1.3% (inactive) | –
7 | O=C(O)c1ccc(/C=C/c2nc3sc4c(c3c(=O)[nH]2)CCC4)cc1 | 33.6% (inactive) | –
8 | CCn1nc([N+](=O)[O-])c(C(C#N)c2nc3ccccc3n2C)c(Cl)c1=O (stereo unspecified) | 9.2% (inactive) | –
9 | O=C(NCc1ccc2c(c1)OCO2)c1ccc(CSCc2ccccc2Cl)o1 | 0.4% (inactive) | –
10 | COCCN1C(=O)N(c2cccc(C)c2)C(=O)C1CC(=O)Nc1cc(OC)cc(OC)c1 (stereo unspecified) | 0.1% (inactive) | –
11 | COc1cccc(/C=C2\SC(=S)N(C(Cc3ccccc3)C(=O)O)C2=O)c1 (stereo unspecified) | 30.7% (inactive) | –
12 | COc1ccc(OC)c(NC(=O)Cc2nn(C)c(=O)c3ccccc23)c1 | 2.9% (inactive) | –
13 | Cc1ccc(Cn2c(/C=C/c3ccco3)nc3ccccc32)cc1 | 28.5% (inactive) | –
14 | Cc1c(N=C2N=C(NC(=O)NC(C)(C)C)c3ccccc32)c(=O)n(-c2ccccc2)n1C | -0.2% (inactive) | –
15 | O=C(O)c1ccc2c3c(cccc13)C(=O)N(c1ccccc1)C2=O | 24.2% (inactive) | –
16 | CC(C(=O)O)N1C(=O)/C(=C/C=C/c2ccco2)SC1=S (stereo unspecified) | 88.9% (active) | –
17 | O=C(NN=C1CCCC1)c1ccc(Cl)cc1 | -0.5% (inactive) | –
18 | COC(=O)c1ccc(N)cc1O | -0.9% (inactive) | –
19 | COc1cc(CO)cc(Br)c1OCC(=O)O | 0% (inactive) | –
20 | CC1CCN(C(=O)CSc2nc3ccccc3c(=O)[nH]2)CC1 | -0.9% (inactive) | –
21 | CC(/C=C1\SC(=S)N(NS(=O)(=O)c2ccc(C)cc2)C1=O)=C\c1ccccc1 | 56.5% (active) | –
22 | Cc1ccc2c(nc3s/c(=C/c4cccs4)c(=O)n32)c1C | -1.1% (inactive) | –
23 | Cc1ccc(-c2cc(-c3ccco3)c3c(N)c(C(=O)NN)oc3n2)cc1 | 60.5% (inactive) | 7.9%

Row | Compound | inhibition (at 20 µM) | inhibition [1]
24 | COC(=O)C1CCCCN1C(=O)c1cccc(OC2CCN(C(=O)C3CC3)CC2)c1 (stereo unspecified) | 1.5% (inactive) | –
25 | N#Cc1ccc(CSc2nnc(NC(=O)CN3C(=O)C4CC=CCC4C3=O)s2)cc1 (stereo unspecified) | 6.4% (inactive) | –
26 | O=C(Cn1c(=O)oc2cc(S(=O)(=O)N3CCCC3)ccc21)N1CCN(C2CCCCC2)CC1 | 0% (inactive) | –
27 | CCOc1ccc(-c2nn(-c3ccccc3)cc2/C=C2\SC(=S)N(C3CCS(=O)(=O)C3)C2=O)cc1 (stereo unspecified) | 78.9% (active) | 85%
28 | O=C(O)c1cccc(N/N=C/c2ccc(OC(F)(F)F)cc2)c1 | 26.1% (inactive) | –
29 | CCCC1(c2ccccc2)NC(=O)N(CC(=O)Nc2cc(OC)cc(OC)c2)C1=O (stereo unspecified) | 0.8% (inactive) | –
30 | Cc1nc(NC2CCCCC2)c2nnn(Cc3ccccc3Cl)c2n1 | 0.5% (inactive) | –
31 | C/C(CC(=O)Nc1ccc(Cl)c(C(F)(F)F)c1)=N\NC(=O)c1cc2ccccc2cc1O | 67.3% (active) | –
32 | Cc1ccc(-c2onc3ccc(C=O)cc23)cc1 | -0.6% (inactive) | –
33 | O=c1c(-c2nc3ccccc3o2)c2oc3ccccc3n2c2ccccc12 | -2.3% (inactive) | –
34 | COc1cc(NC(=O)C2CC(c3c(F)cccc3Cl)=NO2)cc(OC)c1OC (stereo unspecified) | 0% (inactive) | –
35 | N#Cc1c(N)sc2c1CCN(CCc1ccccc1)C2 | 8.1% (inactive) | –
36 | COc1ccccc1C(=O)C1CCCN(C(=O)c2cc(CC(C)C)nc(C)n2)C1 (stereo unspecified) | -0.9% (inactive) | –
37 | Cc1cccc(N=Nc2c(O)[nH]c3ccc(F)cc23)c1 | 95% (active) | 136%
38 | COc1ccc2nc(N/C(=N/S(=O)(=O)c3cccs3)c3ccccc3Cl)sc2c1 | 30.6% (inactive) | –
39 | COc1cc(/C=C(\C#N)c2nc3ccccc3[nH]2)cc(OC)c1O | 69.9% (active) | –
40 | CN(C)c1cccc2c(C=C(C#N)C#N)ccc(N(C)C)c12 | 89.8% (active) | –
41 | COc1ccc(CCNC(=O)C2CCC(=O)N(CC3CCCCC3)C2)cc1 (stereo unspecified) | 0.4% (inactive) | –
42 | O=C(Nc1ccccc1)c1ccccc1NS(=O)(=O)c1ccc(Cl)s1 | 28.5% (inactive) | –
43 | O=C(O)CCCCCNC(=O)c1ccc(C(=O)NCCCCCC(=O)O)cc1 | 0.3% (inactive) | –
44 | Clc1ccccc1/C=N/NC1=Nc2cccc3cccc1c23 | 51.2% (active) | –
45 | COc1ccc(N=C2NC(=O)/C(=C/c3ccco3)S2)cc1 | 9.7% (inactive) | –
46 | N#Cc1c(C(F)(F)F)cc(-c2ccccc2)nc1SCc1nc(N)nc(N2CCOCC2)n1 | 66.7% (active) | –

Row | Compound | inhibition (at 20 µM) | inhibition [1]
47 | O=C(O)CC/C(=C\c1cccc(NC(=O)c2ccccc2Cl)c1)c1nc2ccccc2s1 | 64.7% (inactive) | 17.1%
48 | CC(C)(C)OC(=O)N1CCC(c2c(C(=O)NC3CC3)cnn2-c2ccc(Cl)cc2)CC1 | 3.6% (inactive) | –
49 | Cc1cc[n+](-c2[nH]c(=O)sc2/C=N/N=C(\[O-])c2ccccc2)cc1 | 10.5% (inactive) | –
50 | O=C(Nc1ccc([N+](=O)[O-])cc1)N1CCCCCC1 | -1.7% (inactive) | –
51 | O=C(Nc1ccncc1)C1CC1c1ccccc1 (stereo unspecified) | -0.2% (inactive) | –
52 | CCOC(=O)C1CCN(C(=O)c2cc3cc4ccc(OC)cc4nc3o2)CC1 | -0.9% (inactive) | –
53 | COc1cccc(-n2c(C)cc(/C=C3/C(=N)N4C(=NC3=O)SN=C4S(C)(=O)=O)c2C)c1 | 148% (inactive) | –
54 | COC(=O)c1sccc1NC(=O)Nc1ccc(OC)cc1 | 1.8% (inactive) | –
55 | CCCOc1cccc(C(=O)N/N=C/c2ccoc2)c1 | 0.4% (inactive) | –
56 | COc1cccc(NC(=O)CCc2nnc3ccc(NCc4ccco4)nn23)c1 | 1.7% (inactive) | –
57 | COc1cc(N=Cc2c(O)c3ccccc3oc2=O)c(OC)cc1Cl | 73.9% (active) | 196%
58 | CC(=O)Nc1sc(N/N=C/c2ccccc2)nc1-c1ccc(C)cc1 | 0.1% (inactive) | –
59 | CSc1cccc(NC(=O)CCCOc2ccccc2)c1 | -0.1% (inactive) | –
60 | O=C1/C(=C\c2cc(Cl)c(O)c(Cl)c2)SC(=S)N1Cc1ccccc1 | 159% (inactive) | –
61 | N#C/C(=C\c1ccc(N2CCOCC2)o1)C(=O)NCC1CCCO1 (stereo unspecified) | 118% (active) | 68%
62 | Cn1cccc1/C=C1\SC(=S)N(NC(=O)c2cccc(Cl)c2)C1=O | 25.6% (inactive) | –
63 | CCc1nc(N[C@@H](CC(C)C)C(=O)O)c2oc3ccccc3c2n1 | 4.3% (inactive) | –
64 | O=Cc1ccc2noc(-c3ccc(F)cc3)c2c1 | 75.6% (active) | 79.8%
65 | CC(C)Cc1nc(S(=O)(=O)c2ccc(Cl)cc2)c(N2CCOCC2)o1 | 1.2% (inactive) | –
66 | NCCCNc1ccc([N+](=O)[O-])cc1C(F)(F)F | 0.6% (inactive) | –
67 | CCN1CC=C2C(C#N)=C(N)C(C#N)(C#N)C(c3cc(Cl)ccc3Cl)C2C1 (stereo unspecified) | 2.6% (inactive) | –
68 | Cc1ccc(S(=O)(=O)/N=C2/NC(=O)/C(=C/c3ccc(Br)o3)S2)cc1 | 53.6% (active) | –
69 | Nc1c(C(=O)NCC2CCCO2)sc2nc3c(c(-c4ccco4)c12)CC/C3=C\c1ccco1 (stereo unspecified) | 64.6% (active) | –

Row | Compound | inhibition (at 20 µM) | inhibition [1]
70 | COc1ccccc1OCCCCOc1ccccc1C(C)=O | 0.9% (inactive) | –
71 | Cn1c(=O)n(C)c2cc(/C=N/NC(=O)c3ccncc3)ccc21 | 1.3% (inactive) | –
72 | COC(=O)Cn1cc(/C=C/c2cc[n+](C)cc2)c2ccccc21 | 115% (active) | 96.1%
73 | Cc1ccc(/C=C(\C#N)C(=O)NC(C)c2ccccc2)o1 (stereo unspecified) | 0.2% (inactive) | –
74 | Cc1ccc2c(c1)c(/C=C/c1cc[n+](C)cc1)c(C)n2C | 159% (inactive) | –
75 | O=c1c2c3c(sc2n(CCN2CCOCC2)c(=O)n1Cc1ccco1)CCCCC3 | -0.6% (inactive) | –
76 | CCCN1CC=C2C(C#N)=C(N)C(C#N)(C#N)C(c3cccc(OC)c3OC)C2C1 (stereo unspecified) | 67.5% (active) | –
77 | CCc1cccc(NC(=O)CN(C)S(=O)(=O)c2cccs2)c1 | 27.6% (inactive) | –
78 | O=C(/C=C/c1c[nH]c2ccccc12)c1ccccc1 | -2.9% (inactive) | –
79 | COC(=O)/C(N=Nc1c(C)n(C)n(-c2ccccc2)c1=O)=C(\C)O | 2.8% (inactive) | –
80 | c1ccc(Oc2ncnc3sccc23)cc1 | -1.5% (inactive) | –
81 | Cc1ccc(O)c(C(=O)c2cc(C#N)c(=O)n(-c3nccs3)c2)c1 | 143% (inactive) | –
82 | COc1ccccc1NC(=O)CCCc1nc(-c2ccc(OC)c(OC)c2)no1 | -1% (inactive) | –
83 | COc1ccc(CN2C(=O)Cc3c2nc(N)c2c(N)nc(N4CCCCC4)c(C#N)c32)cc1 | 23.9% (inactive) | –
84 | O=C(CN1c2ccccc2S(=O)(=O)c2ccccc21)NCc1ccccc1 | -0.5% (inactive) | –
85 | COc1ccc(CCNC(=O)Cc2cc(OC)c(OC)cc2Br)cc1OC | 1.9% (inactive) | –
86 | CCCCN(CCCC)C(=O)c1cc2ccccc2c(=O)o1 | -1.7% (inactive) | –
87 | O=C(Nc1nnc(-c2ccco2)s1)C1CC1 | 0.3% (inactive) | –
88 | COC(=O)c1ccc(COc2ccc(/C=N/Nc3cccc(C(=O)O)c3)cc2)cc1 | 58.9% (active) | –
89 | CCN(CC)c1ccc(/C=C/c2nc3ccccc3s2)cc1 | 53% (active) | –
90 | O=C1c2ccccc2C(=O)N1c1ccc(Cl)cc1 | -5.5% (inactive) | –
91 | COc1ccc(-c2csc(NC(=O)c3ccccc3S(C)(=O)=O)n2)cc1 | 0.4% (inactive) | –
92 | CS(=O)(=O)C1=NN2C(=N)/C(=C\c3ccc(OC(=O)c4ccco4)cc3)C(=O)N=C2S1 | 47.6% (inactive) | –

— PubChem BioAssay AID1986 (Sanford-Burnham Center for Chemical Genomics, 2009)
